# In the library only some 2.1% were active in any assay of this set; here they are far more common.
# GRP78 ERSR act: qHTS for Inducers of the Endoplasmic Reticulum Stress Response (ERSR) in Human Glioma: qHTS. U87-MG GRP78 promoter luciferase reporter, 16 h. Potency, µM, for the others: at the highest dose activation, actives largely listed as activators. 0.02% of 420,000 active; note: series mostly up to about 76 µM; % of control where 0% means no effect; nearly all actives have a fitted effect of over 35% in size
#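 Stably transfected U87-MG glioma cells carrying a GRP78-based luciferase sensor; 16 h compound incubation. Luminescence end-point read 10 min after Bright-Glo addition at room temperature.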
# Abeta yeast res: qHTS for compounds that reverse cellular toxicity of Amyloid beta (A-beta) peptide in yeast: Primary Screen; yeast expressing A-beta42, growth rescue, OD600, 48 h; response scale: 0% DMSO, 100% iron-clioquinol control; Potency, µM (series often up to 46.1 µM), most hits filed as activators; 0.063% of 410,000 active; AID 1347071, 2019; note: nearly all actives have a fitted effect of over 55% in size
#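 Yeast A-beta toxicity model in growth medium with pinned compounds, 48 h at 30 C; growth read as absorbance at 600 nm. Normalized to FeCl3/clioquinol equimolar mix (positive) and DMSO (negative).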
# Mito fusion yeast: qHTS Assay for Small Molecule Inhibitors of Mitochondrial Division or Activators of Mitochondrial Fusion; 0.23% of 320,000 active; Potency, µM (top dose mostly 46.1 µM), for inactives: at the top dose growth rescue (activation), usual class: activators; S. cerevisiae fusion-defective mutant growth rescue, CellTiterGlo 48 h; AID 485298, 2010; note: % of control where 0% means no effect; nearly all actives have a fitted effect of over 45% in size
#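 Read-out: ATP-based luminescence (CellTiterGlo, 10 min ambient) reporting growth of fusion-defective ts yeast after 48 hours at 37C on glycerol/ethanol YPEG medium in the presence of compound.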
# A-T KAP1 phos: qHTS Assay for Identifying a Potential Treatment of Ataxia-Telangiectasia; F2112 A-T fibroblasts, KAP-1 phosphorylation AlphaLISA; neocarzinostatin DNA damage 30 min before lysis; Potency, µM (doses to about 57.5 µM), without a hit: at the highest dose activation, actives largely listed as activators; 0.19% of 320,000 active; AID 485349, 2010; note: % of control where 0% means no effect; nearly all actives have a fitted effect of over 45% in size
#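 ATM-like activity read as KAP-1 phosphorylation via AlphaLISA donor/acceptor antibody pairs after lysis and 6 hr at 25C. Cells were ATM-null patient fibroblasts (F2112, hTERT), dosed 60 min, then exposed to the DSB inducer NCS for 30 min.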
# aSyn rescue: qHTS of alpha-syn Inhibitors; 0.14% of 370,000 active; Yeast expressing alpha-synuclein, growth rescue, BacTiter-Glo, 24 h; Potency, µM (titrated, usually from 46.1 µM), without a hit: at the top dose growth rescue (activation), most hits filed as activators; note: % of control where 0% means no effect; nearly all actives have a fitted effect of over 65% in size
#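 Screening used galactose-induced yeast with toxic alpha-synuclein levels, exposed to compound for 24 hr at 30 deg C. Cell growth, read with BacTiter-Glo luminescence, gave the measured signal.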
# TDP-43 yeast inh: qHTS of TDP-43 Inhibitors | TDP-43 expressing yeast growth rescue, BacTiter-Glo, 24 h | Potency, µM (highest dose often 46.1 µM), without a hit: at the top dose growth rescue (activation), hits mostly activators | 1.8% of 410,000 active | AID 652104, 2013; note: % of control where 0% means no effect; nearly all actives have a fitted effect of over 50% in size
#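 Cell-based yeast growth screen: TDP-43 expression induced in galactose, inoculum OD600=0.02 after raffinose pregrowth to mid-log. Read-out BacTiter-Glo luminescence at 24 hr, 30 deg C; inhibition of toxicity seen as signal increase.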
# * hit, by the source's call; i = inactive; ? = inconclusive; / = no result given. Calls come from the whole dose curve; as a rule, active = well fitted curve in the direction sought with a large enough effect; inconclusive = small, poorly fitted or top-dose-only effect, or another doubt; inactive = no such curve, though single readings can be large; an effect the other way counts as inactive or inconclusive. Potency is the fitted concentration of half-maximal effect.
SMILES,GRP78 ERSR act,Abeta yeast res,Mito fusion yeast,A-T KAP1 phos,aSyn rescue,TDP-43 yeast inh
COc1ccc(CNC(=O)C[C@H]2C[C@H](C(=O)N3CCOCC3)[C@@]3(C)c4[nH]c5ccc(Cl)cc5c4CCN3C2=O)cc1OC,-1%,i,/,5%,6%,9%
CCCCCc1ccc(C2=NNC(=O)CC2)cc1,2%,i,-1%,-1%,14%,13µM*
COc1ccc(C)cc1S(=O)(=O)NCc1cccs1,-1%,i,-6%,-1%,8%,-16%
CC(C)c1ccc(N(C)C(=O)Cc2c(C(=O)O)n(C)c3ccccc23)cc1,0%,i,3%,5%,10%,28µM*
C(=N\n1cnnc1)/c1cccc(OCCOc2ccccc2)c1,-4%,i,4%,-1%,3%,?
Cn1ncc2c(Nc3ccc4ccccc4c3)ncnc21,8%,i,3%,-5%,-6%,10µM*
CCN1C/C(=C\c2cccc([N+](=O)[O-])c2)C(=O)/C(=C/c2cccc([N+](=O)[O-])c2)C1,-12%,i,2%,22µM*,22%,25%
COc1cc(=O)n2c(c1C(=O)NC(C)c1ccco1)CCN(C(=O)c1cccc(C)c1C)CC2 (stereo unspecified),2%,/,/,/,/,/
CC(C)(C)NC(=S)N1CCC(C(=O)c2ccc(F)cc2)CC1,1%,i,1%,3%,5%,20%
CC[C@@H]([C@H](C)O)n1ncn(-c2ccc(N3CCN(c4ccc(OCC5CO[C@@](Cn6cncn6)(c6ccc(F)cc6F)C5)cc4)CC3)cc2)c1=O (stereo partly specified),-4%,/,/,/,/,/
Clc1ccc(-c2n[nH]c3c2CCC3)cc1Cl,-14%,i,-9%,8%,-8%,20µM*
COc1ccc(Cn2cc(C(=O)c3ccc(C)c(C)c3)c(=O)c3ccccc32)cc1,-5%,i,/,/,/,0%
Cn1c(-c2c(N)n(C3CCCC3)c3nc4ccccc4nc23)nc2ccccc21,-7%,i,3%,25%,-9%,13µM*
Cc1cc(-c2ccc(C)c(S(=O)(=O)NCc3cccc(Br)c3)c2)on1,-1%,i,33%,10%,2%,35µM*
Cc1ccc(C2CC(=O)Oc3cc4c(cc32)OCO4)cc1 (stereo unspecified),2%,/,/,/,/,/
COc1ccc(Nc2ncnc3sc4c(c23)CCCC4)cc1,-3%,i,/,/,-7%,20µM*
O=C(c1noc2c1CCCCC2)N1CCN(c2cccc(Cl)c2)CC1,-2%,i,/,/,/,8.9µM*
Cc1ccc(O)c(C(=O)C=Cc2ccccc2)c1,10%,i,/,/,?,13µM*
CC(C)c1ccccc1NC(=O)CSc1nnc(COc2ccccc2Cl)o1,-3%,i,/,/,/,20µM*
CCc1cc(=O)oc2c3c(cc(OCC(=O)NCc4ccco4)c12)OC(C)(C)CC3,-1%,i,14%,-2%,-2%,35µM*
Cc1ccc(N2C(=O)[C@@H]3CSC(c4ccc(Cl)cc4)N3C2=O)cc1 (stereo partly specified),0%,i,/,/,/,25µM*
Cc1cccc(Nc2nc(N)c([N+](=O)[O-])c(N3CCCC(C)C3)n2)c1 (stereo unspecified),15%,i,-25%,17%,-68%,-86%
COc1cccc(C2(CC(=O)N3CCN(c4ccccc4O)CC3)CC(=O)N(C3CCCC3)C2=O)c1 (stereo unspecified),2%,/,/,/,/,/
Cc1[nH]c2ccccc2c1N=Nc1cccc(C(=O)O)c1,-4%,i,1%,-9%,-59%,18µM*
O=C(CSc1nccn1-c1cccc(Cl)c1)Nc1cccc2ccccc12,-1%,i,/,/,/,16µM*
